# Legend:
# [1] = target: Ribosomal protein S6 kinase alpha-6 (Homo sapiens) (UniProt Q9UK32); details: at 1 µM;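 note: each value is a mean inhibition of RSK4 from a GSK PKIS panel screen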
# [2] = target: T1, Serine/threonine-protein kinase Sgk1 (Homo sapiens) (UniProt O00141); details: at 0.1 µM
# T1 sequence (whole entry): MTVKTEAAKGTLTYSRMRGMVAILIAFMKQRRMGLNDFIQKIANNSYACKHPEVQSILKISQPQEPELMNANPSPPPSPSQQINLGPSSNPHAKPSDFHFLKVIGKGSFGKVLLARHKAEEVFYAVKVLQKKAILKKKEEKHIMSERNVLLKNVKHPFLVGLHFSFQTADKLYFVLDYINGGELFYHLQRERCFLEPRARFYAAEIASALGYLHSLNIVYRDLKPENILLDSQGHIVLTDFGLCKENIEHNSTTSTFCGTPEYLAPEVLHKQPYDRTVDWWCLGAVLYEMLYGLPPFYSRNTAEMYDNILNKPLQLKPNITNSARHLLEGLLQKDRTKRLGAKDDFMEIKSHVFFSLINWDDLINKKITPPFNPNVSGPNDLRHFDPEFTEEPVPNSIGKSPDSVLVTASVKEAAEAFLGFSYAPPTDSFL
# [3] = target: T1, Serine/threonine-protein kinase Sgk1 (Homo sapiens); details: at 1 µM
# [4] = target: T2, Serine/threonine-protein kinase Sgk2 (Homo sapiens) (UniProt Q9HBY8); details: at 0.1 µM
# T2 sequence (whole entry): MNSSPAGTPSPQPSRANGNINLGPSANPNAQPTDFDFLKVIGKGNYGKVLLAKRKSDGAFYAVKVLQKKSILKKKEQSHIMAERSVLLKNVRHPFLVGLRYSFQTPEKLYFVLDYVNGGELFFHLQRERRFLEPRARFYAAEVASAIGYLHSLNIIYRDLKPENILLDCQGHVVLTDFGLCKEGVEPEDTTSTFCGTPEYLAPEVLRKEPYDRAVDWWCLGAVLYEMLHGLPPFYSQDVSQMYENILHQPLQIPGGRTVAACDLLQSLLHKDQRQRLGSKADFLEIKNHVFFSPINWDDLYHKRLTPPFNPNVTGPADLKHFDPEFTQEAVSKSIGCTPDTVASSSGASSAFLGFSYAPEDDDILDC
# [5] = target: T3, Serine/threonine-protein kinase Sgk3 (Homo sapiens) (UniProt Q96BR1); details: at 0.1 µM
# T3 sequence (whole entry): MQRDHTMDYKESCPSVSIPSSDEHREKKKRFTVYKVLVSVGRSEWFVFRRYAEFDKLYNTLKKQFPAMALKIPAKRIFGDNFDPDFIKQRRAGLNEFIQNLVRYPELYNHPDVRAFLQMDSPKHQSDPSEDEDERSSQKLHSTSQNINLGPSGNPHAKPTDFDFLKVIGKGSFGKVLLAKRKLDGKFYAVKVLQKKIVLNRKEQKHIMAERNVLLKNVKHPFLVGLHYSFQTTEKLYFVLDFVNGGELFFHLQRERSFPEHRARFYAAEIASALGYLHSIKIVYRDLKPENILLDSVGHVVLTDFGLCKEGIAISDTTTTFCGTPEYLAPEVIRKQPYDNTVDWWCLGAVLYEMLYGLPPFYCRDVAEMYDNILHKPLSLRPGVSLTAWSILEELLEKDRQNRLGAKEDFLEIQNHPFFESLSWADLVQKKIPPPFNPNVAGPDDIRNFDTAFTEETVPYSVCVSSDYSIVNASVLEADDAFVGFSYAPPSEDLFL
# [6] = target: T3, Serine/threonine-protein kinase Sgk3 (Homo sapiens); details: at 1 µM
# [7] = target: 5'-AMP-activated protein kinase catalytic subunit alpha-1 (Homo sapiens) (UniProt Q13131); details: at 0.1 µM
# 5'-AMP-activated protein kinase catalytic subunit alpha-1 (Homo sapiens), sequence (Q13131 whole entry, looked up): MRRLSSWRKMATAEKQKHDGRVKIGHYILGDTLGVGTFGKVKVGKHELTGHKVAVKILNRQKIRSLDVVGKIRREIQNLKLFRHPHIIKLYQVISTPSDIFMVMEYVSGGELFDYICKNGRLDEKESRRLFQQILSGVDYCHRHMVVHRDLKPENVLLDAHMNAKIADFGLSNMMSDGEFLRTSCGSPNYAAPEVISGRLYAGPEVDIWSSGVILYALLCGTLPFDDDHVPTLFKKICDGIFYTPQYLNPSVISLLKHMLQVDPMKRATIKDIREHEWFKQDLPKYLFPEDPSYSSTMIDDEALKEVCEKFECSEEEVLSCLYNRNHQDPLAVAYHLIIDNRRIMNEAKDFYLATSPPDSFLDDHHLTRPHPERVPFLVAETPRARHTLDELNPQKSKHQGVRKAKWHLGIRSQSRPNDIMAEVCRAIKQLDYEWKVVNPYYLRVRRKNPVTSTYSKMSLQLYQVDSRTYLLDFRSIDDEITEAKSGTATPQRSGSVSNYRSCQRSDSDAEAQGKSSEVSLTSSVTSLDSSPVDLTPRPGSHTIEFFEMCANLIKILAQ
# [8] = target: 5'-AMP-activated protein kinase catalytic subunit alpha-1 (Homo sapiens) (UniProt Q13131); details: at 1 µM
# [9] = target: 5'-AMP-activated protein kinase catalytic subunit alpha-2 (Homo sapiens) (UniProt P54646); details: at 0.1 µM
# 5'-AMP-activated protein kinase catalytic subunit alpha-2 (Homo sapiens), sequence (P54646 whole entry, looked up): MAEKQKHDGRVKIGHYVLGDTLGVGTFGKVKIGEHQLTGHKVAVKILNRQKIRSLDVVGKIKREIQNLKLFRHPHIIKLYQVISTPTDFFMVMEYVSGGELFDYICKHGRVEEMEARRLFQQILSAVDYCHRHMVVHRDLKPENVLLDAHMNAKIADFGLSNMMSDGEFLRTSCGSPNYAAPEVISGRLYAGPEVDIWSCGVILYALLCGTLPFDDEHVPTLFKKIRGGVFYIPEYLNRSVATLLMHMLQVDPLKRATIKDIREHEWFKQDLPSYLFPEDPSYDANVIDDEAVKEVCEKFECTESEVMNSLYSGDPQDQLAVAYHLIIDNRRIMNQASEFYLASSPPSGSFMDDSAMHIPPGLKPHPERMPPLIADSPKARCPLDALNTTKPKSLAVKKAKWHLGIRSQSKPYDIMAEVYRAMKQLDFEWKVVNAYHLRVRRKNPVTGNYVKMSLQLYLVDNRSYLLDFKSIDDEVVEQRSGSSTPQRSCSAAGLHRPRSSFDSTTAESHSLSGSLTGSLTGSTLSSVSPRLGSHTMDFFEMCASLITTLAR
# [10] = target: 5'-AMP-activated protein kinase catalytic subunit alpha-2 (Homo sapiens) (UniProt P54646); details: at 1 µM
# [11] = target: T4, NUAK family SNF1-like kinase 1 (Homo sapiens) (UniProt O60285); details: at 0.1 µM
# T4 sequence (whole entry): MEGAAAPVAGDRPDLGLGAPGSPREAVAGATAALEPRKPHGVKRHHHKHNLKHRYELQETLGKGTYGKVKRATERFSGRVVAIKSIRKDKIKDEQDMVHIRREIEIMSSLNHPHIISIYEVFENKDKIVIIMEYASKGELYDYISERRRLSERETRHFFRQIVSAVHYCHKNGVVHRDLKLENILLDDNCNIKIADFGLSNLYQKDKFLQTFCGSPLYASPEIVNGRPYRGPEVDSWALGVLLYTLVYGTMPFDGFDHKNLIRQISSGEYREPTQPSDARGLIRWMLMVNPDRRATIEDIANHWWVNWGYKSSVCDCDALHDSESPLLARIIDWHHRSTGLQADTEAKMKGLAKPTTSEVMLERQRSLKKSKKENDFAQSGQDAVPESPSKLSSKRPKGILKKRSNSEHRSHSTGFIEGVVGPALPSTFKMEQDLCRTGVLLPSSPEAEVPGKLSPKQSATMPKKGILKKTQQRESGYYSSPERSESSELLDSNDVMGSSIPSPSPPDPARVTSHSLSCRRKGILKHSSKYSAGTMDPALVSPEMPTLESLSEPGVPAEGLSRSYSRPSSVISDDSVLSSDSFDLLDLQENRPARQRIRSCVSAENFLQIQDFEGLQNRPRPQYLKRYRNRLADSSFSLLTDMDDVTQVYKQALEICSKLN
# [12] = target: T4, NUAK family SNF1-like kinase 1 (Homo sapiens); details: at 1 µM
# [13] = target: T5, Serine/threonine-protein kinase BRSK1 (Homo sapiens) (UniProt Q8TDC3); details: at 0.1 µM
# T5 sequence (whole entry): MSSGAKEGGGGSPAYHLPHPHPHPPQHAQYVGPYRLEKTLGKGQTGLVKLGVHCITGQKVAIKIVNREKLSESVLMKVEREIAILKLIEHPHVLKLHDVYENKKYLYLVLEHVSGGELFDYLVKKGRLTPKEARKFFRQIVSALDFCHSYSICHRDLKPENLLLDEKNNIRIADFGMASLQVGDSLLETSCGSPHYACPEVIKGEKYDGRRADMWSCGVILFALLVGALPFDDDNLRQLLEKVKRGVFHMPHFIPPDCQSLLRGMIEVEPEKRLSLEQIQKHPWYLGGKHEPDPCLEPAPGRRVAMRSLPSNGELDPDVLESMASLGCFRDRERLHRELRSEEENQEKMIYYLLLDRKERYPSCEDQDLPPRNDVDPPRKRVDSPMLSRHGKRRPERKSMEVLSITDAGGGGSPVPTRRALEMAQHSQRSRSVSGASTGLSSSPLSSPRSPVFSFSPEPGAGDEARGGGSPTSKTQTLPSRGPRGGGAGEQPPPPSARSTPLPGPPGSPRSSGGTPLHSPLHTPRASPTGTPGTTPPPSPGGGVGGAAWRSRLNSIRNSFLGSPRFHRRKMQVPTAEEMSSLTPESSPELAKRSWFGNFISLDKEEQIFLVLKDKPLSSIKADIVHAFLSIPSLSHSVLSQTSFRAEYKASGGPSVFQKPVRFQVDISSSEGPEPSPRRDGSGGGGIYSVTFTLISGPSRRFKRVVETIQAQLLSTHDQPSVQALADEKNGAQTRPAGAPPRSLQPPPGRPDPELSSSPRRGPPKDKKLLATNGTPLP
# [14] = target: T5, Serine/threonine-protein kinase BRSK1 (Homo sapiens); details: at 1 µM
# [15] = target: T6, Serine/threonine-protein kinase BRSK2 (Homo sapiens) (UniProt Q8IWQ3); details: at 0.1 µM
# T6 sequence (whole entry): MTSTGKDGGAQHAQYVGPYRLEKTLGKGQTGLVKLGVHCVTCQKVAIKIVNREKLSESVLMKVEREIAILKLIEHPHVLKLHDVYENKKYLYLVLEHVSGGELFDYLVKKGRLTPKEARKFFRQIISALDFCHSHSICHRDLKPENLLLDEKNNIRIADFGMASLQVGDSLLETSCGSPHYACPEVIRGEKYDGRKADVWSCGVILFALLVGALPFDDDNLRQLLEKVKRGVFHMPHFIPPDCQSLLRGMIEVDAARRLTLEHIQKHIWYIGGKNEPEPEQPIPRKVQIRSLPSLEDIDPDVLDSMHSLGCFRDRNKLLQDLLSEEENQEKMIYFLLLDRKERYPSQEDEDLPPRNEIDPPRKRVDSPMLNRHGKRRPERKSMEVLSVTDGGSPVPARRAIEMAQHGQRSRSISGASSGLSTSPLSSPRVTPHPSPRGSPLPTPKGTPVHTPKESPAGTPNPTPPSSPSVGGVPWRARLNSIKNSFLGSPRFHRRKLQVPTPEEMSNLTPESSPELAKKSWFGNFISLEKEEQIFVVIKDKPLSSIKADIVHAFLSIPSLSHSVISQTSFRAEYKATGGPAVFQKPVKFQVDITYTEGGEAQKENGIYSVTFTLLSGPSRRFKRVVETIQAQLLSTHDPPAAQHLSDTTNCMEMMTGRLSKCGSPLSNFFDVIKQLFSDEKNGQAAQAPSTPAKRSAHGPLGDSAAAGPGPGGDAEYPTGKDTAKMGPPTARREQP
# [16] = target: T6, Serine/threonine-protein kinase BRSK2 (Homo sapiens); details: at 1 µM
# [17] = target: Calcium/calmodulin-dependent protein kinase type 1D (Homo sapiens) (UniProt Q8IU85); details: at 0.1 µM
# Calcium/calmodulin-dependent protein kinase type 1D (Homo sapiens), sequence (Q8IU85 whole entry, looked up): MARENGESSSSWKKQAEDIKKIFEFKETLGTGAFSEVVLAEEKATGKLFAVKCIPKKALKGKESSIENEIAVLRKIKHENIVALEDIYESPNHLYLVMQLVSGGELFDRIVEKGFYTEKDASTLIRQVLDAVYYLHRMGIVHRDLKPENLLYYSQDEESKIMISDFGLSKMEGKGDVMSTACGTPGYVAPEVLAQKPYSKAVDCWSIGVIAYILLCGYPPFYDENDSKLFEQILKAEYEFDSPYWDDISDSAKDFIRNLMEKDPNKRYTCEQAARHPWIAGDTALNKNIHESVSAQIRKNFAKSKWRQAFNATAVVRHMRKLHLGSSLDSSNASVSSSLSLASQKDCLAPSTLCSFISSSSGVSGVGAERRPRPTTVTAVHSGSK
# [18] = target: Calcium/calmodulin-dependent protein kinase type 1D (Homo sapiens) (UniProt Q8IU85); details: at 1 µM
# [19] = target: Calcium/calmodulin-dependent protein kinase type II subunit alpha (Homo sapiens) (UniProt Q9UQM7); details: at 0.1 µM;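 note: reported values are averages (mean inhibition of CAMK2A)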
# Calcium/calmodulin-dependent protein kinase type II subunit alpha (Homo sapiens), sequence (Q9UQM7 whole entry): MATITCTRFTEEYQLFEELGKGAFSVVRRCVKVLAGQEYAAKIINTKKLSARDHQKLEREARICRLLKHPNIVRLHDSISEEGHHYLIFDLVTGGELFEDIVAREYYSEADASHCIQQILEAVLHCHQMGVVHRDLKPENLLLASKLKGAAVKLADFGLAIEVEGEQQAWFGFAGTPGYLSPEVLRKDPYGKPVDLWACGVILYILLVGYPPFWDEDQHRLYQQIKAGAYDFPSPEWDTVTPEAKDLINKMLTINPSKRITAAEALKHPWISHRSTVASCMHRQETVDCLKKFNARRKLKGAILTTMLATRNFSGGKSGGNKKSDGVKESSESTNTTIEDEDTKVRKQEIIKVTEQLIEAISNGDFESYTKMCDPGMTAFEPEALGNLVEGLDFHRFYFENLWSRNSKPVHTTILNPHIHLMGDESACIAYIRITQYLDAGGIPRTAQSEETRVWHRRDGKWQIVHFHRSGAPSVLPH
# [20] = target: T2, Serine/threonine-protein kinase Sgk2 (Homo sapiens); details: at 1 µM
# Ribosomal protein S6 kinase alpha-6 (Homo sapiens), sequence (Q9UK32 whole entry): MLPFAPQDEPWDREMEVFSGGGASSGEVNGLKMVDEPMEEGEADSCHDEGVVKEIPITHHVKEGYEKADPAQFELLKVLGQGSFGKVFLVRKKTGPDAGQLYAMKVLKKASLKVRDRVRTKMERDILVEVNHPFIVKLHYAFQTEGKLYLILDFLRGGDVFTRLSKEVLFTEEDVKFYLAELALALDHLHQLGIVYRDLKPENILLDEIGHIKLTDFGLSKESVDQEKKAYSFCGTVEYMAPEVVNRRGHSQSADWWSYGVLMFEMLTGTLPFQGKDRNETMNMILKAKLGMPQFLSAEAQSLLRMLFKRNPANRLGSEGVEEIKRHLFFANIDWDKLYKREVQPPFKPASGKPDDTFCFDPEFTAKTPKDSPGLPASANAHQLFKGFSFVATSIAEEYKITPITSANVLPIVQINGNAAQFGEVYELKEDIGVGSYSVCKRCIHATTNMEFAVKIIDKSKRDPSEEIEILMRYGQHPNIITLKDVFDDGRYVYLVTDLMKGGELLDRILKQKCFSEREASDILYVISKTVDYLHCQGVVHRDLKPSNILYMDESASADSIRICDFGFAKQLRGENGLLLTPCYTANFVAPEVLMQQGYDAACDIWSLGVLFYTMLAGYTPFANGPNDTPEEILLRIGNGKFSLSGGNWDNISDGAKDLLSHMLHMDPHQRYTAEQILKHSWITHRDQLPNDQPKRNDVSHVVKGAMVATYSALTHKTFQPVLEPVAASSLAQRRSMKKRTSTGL
Structure (SMILES),inhibition [1],inhibition [2],inhibition [3],inhibition [4],inhibition [5],inhibition [6],inhibition [7],inhibition [8],inhibition [9],inhibition [10],inhibition [11],inhibition [12],inhibition [13],inhibition [14],inhibition [15],inhibition [16],inhibition [17],inhibition [18],inhibition [19],inhibition [20]
NCc1ccc(-c2nc(-c3ccc(Cl)c(O)c3)c(-c3ccncc3)[nH]2)cc1,0.03%,0.62%,0.21%,0.15%,-0.56%,-0.81%,0.17%,-1.38%,-2.35%,3.06%,1.84%,3.79%,0.1%,0.59%,-0.21%,1.33%,0.15%,0.23%,0.76%,–
Fc1cccc(COc2ccc(Nc3ncnc4cc(-c5ccc[nH]5)sc34)cc2Cl)c1,2.27%,1.92%,3.96%,-0.18%,0.1%,4.46%,1.8%,0.98%,3.81%,3.27%,2.43%,6.42%,0.67%,1.16%,0.79%,4.01%,1.56%,1.16%,0.3%,5.58%
CCn1c(-c2nonc2N)nc2c(C#CC(C)(C)O)nc(OC[C@@H](N)c3ccccc3)cc21,17.5%,0.38%,3.01%,2.41%,43.1%,60.4%,26.6%,66.9%,4.59%,21.1%,28%,94.5%,0.41%,4.9%,0.42%,5%,0.26%,2.9%,-2.45%,10.3%
COc1cc(C)c(NC(=O)CN(C)C)cc1Nc1nc(Nc2cccc(F)c2C(N)=O)c2cc[nH]c2n1,23.1%,1.87%,-1.3%,1.44%,0.69%,0.16%,1.03%,0.78%,1.06%,4.27%,-0.32%,4.12%,1.09%,0.73%,0.37%,-2.24%,2.17%,16.7%,3.26%,0.65%
Cc1nnc(-c2ccc(C)c(-c3ccc(C(=O)Nc4cccc(C#N)c4)cc3)c2)o1,1.23%,0.29%,4.49%,-1.98%,1.01%,3.55%,2.8%,2.03%,-0.06%,2.95%,2.98%,2.37%,0.93%,1.01%,2.39%,4.23%,0.65%,0.26%,1.97%,0.76%
O=C1NC(=O)C(N2CCc3ccccc32)=C1c1ccc(Cl)cc1,1.19%,2.14%,2.97%,2.07%,3.22%,3%,0.74%,4.36%,4.52%,5.78%,4.44%,7.39%,3.67%,5.07%,2.92%,3.2%,0.76%,1.55%,4.4%,1.86%

# — ChEMBL document CHEMBL1961873, “Compounds: GSK PKIS; Assays: Nanosyn kinase panel” (2012)
